# Measured values reported in PubChem BioAssay AID1671192 (National Center for Advancing Translational Sciences (NCATS), 2021).
# Results filed as inconclusive are left out. Activity calls are given as the source filed them. Calls come from the whole dose curve; as a rule, active = well fitted curve in the direction sought with a large enough effect; inconclusive = small, poorly fitted or top-dose-only effect, or another doubt; inactive = no such curve, though single readings can be large or run the other way.
# Molecular target: Polyunsaturated fatty acid lipoxygenase ALOX15 (Homo sapiens) (UniProt P16050)
# Sequence (P16050 whole entry, looked up): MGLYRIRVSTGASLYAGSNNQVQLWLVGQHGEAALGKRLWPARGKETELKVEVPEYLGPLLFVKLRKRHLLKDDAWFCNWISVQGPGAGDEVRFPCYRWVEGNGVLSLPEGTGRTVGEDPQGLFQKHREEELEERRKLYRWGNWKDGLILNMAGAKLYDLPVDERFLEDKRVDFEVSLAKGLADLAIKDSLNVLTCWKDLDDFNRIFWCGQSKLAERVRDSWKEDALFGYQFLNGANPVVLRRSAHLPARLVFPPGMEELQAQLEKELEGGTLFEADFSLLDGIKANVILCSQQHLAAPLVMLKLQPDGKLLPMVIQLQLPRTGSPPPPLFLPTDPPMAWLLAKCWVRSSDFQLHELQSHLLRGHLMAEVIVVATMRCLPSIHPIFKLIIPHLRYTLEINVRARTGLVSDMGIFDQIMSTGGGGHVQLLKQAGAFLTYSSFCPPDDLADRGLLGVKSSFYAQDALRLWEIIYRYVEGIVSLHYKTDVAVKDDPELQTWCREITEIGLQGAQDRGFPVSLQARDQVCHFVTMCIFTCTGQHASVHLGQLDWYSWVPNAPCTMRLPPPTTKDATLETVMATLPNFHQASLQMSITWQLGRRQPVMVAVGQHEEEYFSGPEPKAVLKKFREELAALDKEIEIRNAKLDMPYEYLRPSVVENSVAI
# Experiment: Counterscreen qHTS for inhibitors of human arachidonate 12S-lipoxygenase (ALOX12): ALOX15 Assay
# Conditions: purified ALOX15 enzyme activity; series mostly up to 110 µM
# Outline: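 Xylenol orange–ferric complex formation, read as the 573 nm to 405 nm absorbance ratio, tracks product from 50 uM arachidonic acid turned over for 30 min at RT. Enzyme is 40 nM ALOX15, pH 7.5 HEPES buffer, compound-preincubated 15 min.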
row,SMILES,outcome
1,O=S1(=O)CCCN1C1CCN(Cc2cccc3ccccc23)CC1,inactive
2,COc1ccc(CNc2ncnc3c2CN(C2CCCNC2)C(=O)CN3C)cc1 (configuration not stated),inactive
3,NCC(=O)N1Cc2ccccc2CC2(CCN(CC3CCNC3)C2)C1 (configuration not stated),inactive
4,COc1ccc(-c2cc(C(=O)NCC3CC3)c3c(C4CCNC4)noc3n2)cc1 (configuration not stated),inactive
5,COc1cccc([S+](=O)([O-])N2CC(Oc3ccc(F)c(F)c3)C2)c1,inactive
6,O=C1NCc2ccccc2CC12CCN(Cc1ccc(-c3ccccc3)cc1)CC2,inactive
7,CN1CC(=O)N(C2CCCNC2)Cc2c(NCCCO)ncnc21 (configuration not stated),inactive
8,CN1CC(=O)N(C2CCCNC2)Cc2c(NC3CCCCCC3)ncnc21 (configuration not stated),inactive
9,O=C1NCc2ccccc2CC12CCCN2Cc1ccc(Cl)cc1 (configuration not stated),inactive
10,COc1ccc(CC(=O)N2Cc3ccccc3CC23CCCN([S+](C)(=O)[O-])C3)cc1 (configuration not stated),inactive
11,CN1CC(=O)N(C2CCNCC2)Cc2c1ncnc2N1CCC(N2CCOCC2)CC1,inactive
12,CCc1nc2c(c(-c3ccc(OC)cc3)n1)CN([S+](=O)([O-])c1c(C)noc1C)CC2,inactive
13,CN1CC(=O)N(C2CCCNC2)Cc2c1ncnc2N1CCSCC1 (configuration not stated),inactive
14,Cc1ccc2nc(C3CCN(Cc4ccc(-c5cccs5)cc4)CC3)[nH]c(=O)c2c1,inactive
15,COc1ccc(N2CC3CCC(C2)N3C(=O)c2ccc3c(c2)OCO3)cc1,inactive
16,CN1CC(=O)N(C2CCCNCC2)Cc2c1ncnc2N1CCCC(O)C1 (configuration not stated),inactive
17,Cc1cc(C)cc(-c2ccc(CN3CCCC(c4nc5ccc(F)cc5c(=O)[nH]4)C3)cc2)c1 (configuration not stated),inactive
18,COc1ccc(C(=O)N2Cc3ccccc3CC23CCCN(C(=O)CCCN)C3)cc1 (configuration not stated),inactive
19,CN1CC(=O)N(C2CCCNCC2)Cc2c(NCc3cccc(Cl)c3)ncnc21 (configuration not stated),inactive

row,SMILES,outcome
1,CC(=O)NC1CC2(CCN(C(=O)Cc3cnc[nH]3)CC2)c2ccccc21 (configuration not stated),inactive
2,O=C1NCc2ccccc2CC12CCN(Cc1c(Cl)cncc1Cl)C2 (configuration not stated),inactive
3,O=C1NC2(Cc3ccccc31)CN(C(=O)c1ccccc1F)C2,inactive
4,O=c1n(-c2cccc(Cl)c2)nc2n1CCN([S+](=O)([O-])c1ccccc1)C2,inactive
5,c1ccc2c(c1)CCN2C1CN(Cc2cccc3ccccc23)C1,inactive
6,O=C1NC(=NC2CCCC2)C2(CCCN(Cc3ccsc3)C2)N1c1cc(F)cc(F)c1 (configuration not stated),inactive
7,CN1CC(=O)N(C2CCNC2)Cc2c(NCCCN3CCCCC3)ncnc21 (configuration not stated),inactive
8,CNC1CCOc2ccccc21 (configuration not stated),inactive
9,Cc1ccc(CCN2CCC3(Cc4ccccc4CNC3=O)C2)cc1 (configuration not stated),inactive
10,O=C(c1cc(C2CC2)nc2onc(C3CCCN3)c12)N1CCOCC1 (configuration not stated),inactive
11,Cc1ccc(CN2CC3(Cc4ccccc4NC3=O)C2)cc1,inactive
12,O=C(c1ccccc1)N1Cc2ccccc2CC2(CCN(CC3CCNC3)C2)C1 (configuration not stated),inactive
13,COc1ccc(CNc2ncnc3c2CN(C2CCNCC2)C(=O)CN3C)cc1,inactive
14,COCCNc1ncnc2c1CN(C1CCNCC1)C(=O)CN2C,inactive
15,COc1cccc(N2C(=O)NC(=NC3CCCCC3)C23CCCN(C(=O)c2ccccc2)C3)c1 (configuration not stated),inactive
16,COc1ccc(CN2CCCC23Cc2ccccc2CNC3=O)c(O)c1 (configuration not stated),inactive
17,O=Cc1ccccc1-c1ccc(O)cc1,inactive
18,COc1ccc(-c2cc(C(=O)NCC(C)C)c3c(C)nn(-c4ccccc4)c3n2)cc1,inactive
